Our source for the binding signal values is publication PMC7862700, “An all-to-all approach to the identification of sequence-specific readers for epigenetic DNA modifications on cytosine”.

Common to all, as to assay: DAPPL (digital affinity profiling via proximity ligation, sequencing); 10 mM Tris-HCl pH 7.5, 50 mM NaCl, 1 mM DTT, 4% glycerol, room temperature, 30 min; GST-TFs on glutathione beads, 16-mer random dsDNA library, 0.1% formaldehyde crosslink after washing; high values mean tight binding
The target of test [1] is T1, FLI1 (Homo sapiens, UniProt Q01543 1-452).
T1 sequence: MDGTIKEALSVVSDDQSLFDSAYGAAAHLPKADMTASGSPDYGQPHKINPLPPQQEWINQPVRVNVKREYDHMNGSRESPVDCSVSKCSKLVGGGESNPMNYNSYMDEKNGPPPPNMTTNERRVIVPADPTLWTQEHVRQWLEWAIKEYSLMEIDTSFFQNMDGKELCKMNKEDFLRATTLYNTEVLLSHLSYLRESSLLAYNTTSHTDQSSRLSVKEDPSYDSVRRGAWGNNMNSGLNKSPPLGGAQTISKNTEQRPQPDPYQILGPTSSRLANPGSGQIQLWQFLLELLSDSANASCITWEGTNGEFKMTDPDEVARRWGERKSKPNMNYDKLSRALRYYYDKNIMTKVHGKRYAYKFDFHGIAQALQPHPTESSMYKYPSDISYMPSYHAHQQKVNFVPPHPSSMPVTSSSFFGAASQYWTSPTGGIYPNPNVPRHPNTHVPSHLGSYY
Conditions: protein: recombinant; tags: N-terminal GST; dsDNA, one strand shown. The procedure, abridged:
(§1)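 Sequencing on an Illumina NextSeq500 followed washing, crosslinking with 0.1% formaldehyde, proximity ligation (BsaI/T4 ligase, 1 h, 37 °C) and PCR amplification of pools that had been incubated for 30 min at room temperature with 200 nmole of a random double-stranded 16-mer DNA library in Tris/NaCl/DTT/glycerol buffer. Each pool held DNA-barcoded human transcription factors, expressed in yeast as GST fusions and captured on glutathione beads, plus a tag-only sample. Binding signal is a hexamer's read frequency for a factor divided by its frequency in the tag-only sample.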

In test [2] the target is T2, ELK1 (Homo sapiens, UniProt P19419 1-428).
T2 sequence: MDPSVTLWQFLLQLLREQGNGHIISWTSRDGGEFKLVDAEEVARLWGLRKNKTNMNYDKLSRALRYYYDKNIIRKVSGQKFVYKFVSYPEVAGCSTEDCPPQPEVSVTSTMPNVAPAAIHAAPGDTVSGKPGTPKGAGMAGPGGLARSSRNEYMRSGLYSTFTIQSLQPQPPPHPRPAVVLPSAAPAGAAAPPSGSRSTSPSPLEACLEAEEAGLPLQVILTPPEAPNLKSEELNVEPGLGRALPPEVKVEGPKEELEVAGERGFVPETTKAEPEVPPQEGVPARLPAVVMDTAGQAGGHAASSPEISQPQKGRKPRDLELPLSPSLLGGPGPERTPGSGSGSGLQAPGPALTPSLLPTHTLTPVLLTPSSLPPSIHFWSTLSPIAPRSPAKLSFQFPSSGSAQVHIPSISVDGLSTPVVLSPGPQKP
As to conditions: protein: recombinant; tags: N-terminal GST; dsDNA, one strand shown. The procedure, abridged:
as §1

Test [3] addresses T3, GABPA (Homo sapiens, UniProt Q06546 1-454).
T3 sequence: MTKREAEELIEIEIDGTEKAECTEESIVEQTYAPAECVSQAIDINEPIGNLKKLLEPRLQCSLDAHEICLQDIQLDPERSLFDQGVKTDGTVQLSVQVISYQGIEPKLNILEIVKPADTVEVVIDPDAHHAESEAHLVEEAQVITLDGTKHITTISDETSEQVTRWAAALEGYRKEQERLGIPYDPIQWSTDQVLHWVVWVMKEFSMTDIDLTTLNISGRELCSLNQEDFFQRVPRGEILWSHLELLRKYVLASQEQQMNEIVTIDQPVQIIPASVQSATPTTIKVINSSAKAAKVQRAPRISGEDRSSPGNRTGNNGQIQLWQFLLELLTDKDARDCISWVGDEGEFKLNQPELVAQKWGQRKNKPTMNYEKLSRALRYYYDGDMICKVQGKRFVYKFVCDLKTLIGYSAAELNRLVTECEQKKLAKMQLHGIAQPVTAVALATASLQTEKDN
Conditions: protein: recombinant; tags: N-terminal GST; dsDNA, one strand shown. The procedure, abridged:
as §1

Test [4] deals with T4, ERG (Homo sapiens, UniProt P11308 1-479).
T4 sequence: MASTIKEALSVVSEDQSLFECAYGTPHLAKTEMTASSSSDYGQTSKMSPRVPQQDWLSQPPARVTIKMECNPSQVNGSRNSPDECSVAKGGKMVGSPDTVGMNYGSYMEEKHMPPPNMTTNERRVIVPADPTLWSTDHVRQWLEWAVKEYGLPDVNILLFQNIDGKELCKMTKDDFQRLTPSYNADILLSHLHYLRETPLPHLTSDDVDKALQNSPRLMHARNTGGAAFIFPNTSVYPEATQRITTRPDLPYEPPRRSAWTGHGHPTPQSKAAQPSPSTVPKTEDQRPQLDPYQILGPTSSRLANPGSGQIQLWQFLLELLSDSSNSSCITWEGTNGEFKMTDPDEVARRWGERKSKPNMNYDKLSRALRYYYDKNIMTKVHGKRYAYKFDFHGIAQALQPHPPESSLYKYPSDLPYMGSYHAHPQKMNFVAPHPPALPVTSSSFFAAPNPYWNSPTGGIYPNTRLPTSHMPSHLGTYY
As to conditions: protein: recombinant; tags: N-terminal GST; dsDNA, one strand shown. Put shortly: as §1

Test [5] addresses ELF1 (Homo sapiens, UniProt P32519 1-619). Conditions: protein: recombinant; tags: N-terminal GST; dsDNA, one strand shown. Put shortly:
as §1

In test [6] the target is T5, EHF (Homo sapiens, UniProt Q9NZC4 1-300).
T5 sequence: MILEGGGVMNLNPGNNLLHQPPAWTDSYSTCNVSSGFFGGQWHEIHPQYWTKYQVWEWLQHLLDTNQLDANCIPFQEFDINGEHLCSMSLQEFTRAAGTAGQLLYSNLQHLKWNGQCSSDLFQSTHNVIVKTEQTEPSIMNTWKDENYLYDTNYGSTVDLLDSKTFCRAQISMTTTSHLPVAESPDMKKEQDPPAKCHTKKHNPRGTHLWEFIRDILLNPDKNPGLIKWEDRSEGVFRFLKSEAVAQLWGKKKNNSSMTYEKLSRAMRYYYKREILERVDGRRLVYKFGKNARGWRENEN
Conditions: protein: recombinant; tags: N-terminal GST; dsDNA, one strand shown. The procedure, abridged:
as §1

Test [7] addresses SPI1 (Homo sapiens, UniProt P17947 1-270). As to conditions: protein: recombinant; tags: N-terminal GST; dsDNA, one strand shown. The procedure, abridged: as §1
In test [8] the target is SPIB (Homo sapiens, UniProt Q01892 1-262). As to conditions: protein: recombinant; tags: N-terminal GST; dsDNA, one strand shown. Put shortly: as §1
The target in test [9] is T6, ELK3 (Homo sapiens, UniProt P41970 1-407).
T6 sequence: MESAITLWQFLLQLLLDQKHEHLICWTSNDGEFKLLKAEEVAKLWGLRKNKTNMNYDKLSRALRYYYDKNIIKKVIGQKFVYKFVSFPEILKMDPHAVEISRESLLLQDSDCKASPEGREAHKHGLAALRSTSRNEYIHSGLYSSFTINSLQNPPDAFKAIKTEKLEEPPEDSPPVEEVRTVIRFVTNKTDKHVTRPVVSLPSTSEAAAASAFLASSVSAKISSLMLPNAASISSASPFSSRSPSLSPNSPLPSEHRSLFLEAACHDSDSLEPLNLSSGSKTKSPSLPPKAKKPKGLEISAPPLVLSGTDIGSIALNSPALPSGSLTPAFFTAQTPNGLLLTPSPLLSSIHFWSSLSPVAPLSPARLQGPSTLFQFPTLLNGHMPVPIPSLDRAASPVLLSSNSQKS
Conditions: protein: recombinant; tags: N-terminal GST; dsDNA, one strand shown. The procedure, abridged: as §1

In test [10] the target is T7, FEV (Homo sapiens, UniProt Q99581 1-238).
T7 sequence: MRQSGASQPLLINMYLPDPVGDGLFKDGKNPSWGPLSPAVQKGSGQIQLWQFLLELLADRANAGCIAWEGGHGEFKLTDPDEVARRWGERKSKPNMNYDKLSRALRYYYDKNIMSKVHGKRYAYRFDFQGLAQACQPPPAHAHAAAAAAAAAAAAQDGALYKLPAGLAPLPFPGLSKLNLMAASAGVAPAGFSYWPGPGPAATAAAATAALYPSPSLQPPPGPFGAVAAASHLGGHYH
As to conditions: protein: recombinant; tags: N-terminal GST; dsDNA, one strand shown. Put shortly: as §1

The target in test [11] is ETV5 (Homo sapiens, UniProt P41161 1-510). As to conditions: protein: recombinant; tags: N-terminal GST; dsDNA, one strand shown. Put shortly:
as §1

Test [12] concerns the target HSF1 (Homo sapiens, UniProt Q00613 1-529). As to conditions: protein: recombinant; tags: N-terminal GST; chain copies: 3; dsDNA, one strand shown. Put shortly: as §1
In test [13] the target is T8, SPIC (Homo sapiens, UniProt Q8N5J4 1-248).
T8 sequence: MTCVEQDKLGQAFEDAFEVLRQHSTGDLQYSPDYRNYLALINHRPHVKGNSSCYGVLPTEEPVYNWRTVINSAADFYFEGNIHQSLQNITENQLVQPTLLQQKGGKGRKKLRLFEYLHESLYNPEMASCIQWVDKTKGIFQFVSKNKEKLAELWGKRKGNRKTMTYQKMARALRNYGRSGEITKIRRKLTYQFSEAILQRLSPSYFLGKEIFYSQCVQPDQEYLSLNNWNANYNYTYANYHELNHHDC
Conditions: protein: recombinant; tags: N-terminal GST; dsDNA, one strand shown. The procedure, abridged:
as §1

Test [14] has as its target ELF4 (Homo sapiens, UniProt Q99607 1-663). As to conditions: protein: recombinant; tags: N-terminal GST; dsDNA, one strand shown. The procedure, abridged: as §1
Test [15] deals with T9, ELK4 (Homo sapiens, UniProt P28324-2 1-405).
T9 sequence: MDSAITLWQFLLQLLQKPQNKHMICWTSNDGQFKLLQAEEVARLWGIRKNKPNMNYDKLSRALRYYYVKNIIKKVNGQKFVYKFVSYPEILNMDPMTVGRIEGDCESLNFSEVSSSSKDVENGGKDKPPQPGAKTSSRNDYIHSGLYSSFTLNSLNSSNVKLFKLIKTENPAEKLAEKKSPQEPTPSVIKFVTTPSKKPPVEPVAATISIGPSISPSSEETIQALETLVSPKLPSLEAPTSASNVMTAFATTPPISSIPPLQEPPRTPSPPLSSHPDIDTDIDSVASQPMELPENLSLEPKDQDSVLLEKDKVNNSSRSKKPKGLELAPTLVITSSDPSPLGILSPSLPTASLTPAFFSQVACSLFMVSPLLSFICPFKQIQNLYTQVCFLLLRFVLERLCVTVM
As to conditions: protein: recombinant; tags: N-terminal GST; dsDNA, one strand shown. Put shortly:
as §1

For test [16], the target named is T10, ETV2 (Homo sapiens, UniProt O00321 1-342).
T10 sequence: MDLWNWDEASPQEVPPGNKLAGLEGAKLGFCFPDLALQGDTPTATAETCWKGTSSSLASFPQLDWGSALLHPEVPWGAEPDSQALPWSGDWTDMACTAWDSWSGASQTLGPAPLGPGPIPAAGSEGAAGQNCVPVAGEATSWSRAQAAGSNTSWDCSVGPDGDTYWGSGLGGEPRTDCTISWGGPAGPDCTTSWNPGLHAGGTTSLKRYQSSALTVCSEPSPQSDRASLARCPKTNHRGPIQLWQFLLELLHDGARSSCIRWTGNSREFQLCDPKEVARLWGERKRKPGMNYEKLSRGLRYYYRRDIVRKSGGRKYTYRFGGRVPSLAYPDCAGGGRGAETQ
Conditions: protein: recombinant; tags: N-terminal GST; dsDNA, one strand shown. Put shortly:
as §1

Test [17] has as its target T11, ELF3 (Homo sapiens, UniProt P78545 1-371).
T11 sequence: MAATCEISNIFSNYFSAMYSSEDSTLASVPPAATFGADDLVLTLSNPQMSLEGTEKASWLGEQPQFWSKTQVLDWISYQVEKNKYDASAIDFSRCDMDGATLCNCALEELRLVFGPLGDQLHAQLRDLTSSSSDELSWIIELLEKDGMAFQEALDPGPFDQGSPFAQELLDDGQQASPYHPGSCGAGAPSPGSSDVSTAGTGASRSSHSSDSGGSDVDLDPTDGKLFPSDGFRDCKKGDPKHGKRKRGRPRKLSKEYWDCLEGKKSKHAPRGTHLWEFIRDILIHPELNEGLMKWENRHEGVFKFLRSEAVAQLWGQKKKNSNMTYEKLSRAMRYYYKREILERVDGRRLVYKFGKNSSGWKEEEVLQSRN
Conditions: protein: recombinant; tags: N-terminal GST; dsDNA, one strand shown. Put shortly: as §1

Test [18] concerns the target ETV1 (Homo sapiens, UniProt P50549 1-477). As to conditions: protein: recombinant; tags: N-terminal GST; dsDNA, one strand shown. Put shortly: as §1

Sequence of HSF1 (Q00613 whole entry): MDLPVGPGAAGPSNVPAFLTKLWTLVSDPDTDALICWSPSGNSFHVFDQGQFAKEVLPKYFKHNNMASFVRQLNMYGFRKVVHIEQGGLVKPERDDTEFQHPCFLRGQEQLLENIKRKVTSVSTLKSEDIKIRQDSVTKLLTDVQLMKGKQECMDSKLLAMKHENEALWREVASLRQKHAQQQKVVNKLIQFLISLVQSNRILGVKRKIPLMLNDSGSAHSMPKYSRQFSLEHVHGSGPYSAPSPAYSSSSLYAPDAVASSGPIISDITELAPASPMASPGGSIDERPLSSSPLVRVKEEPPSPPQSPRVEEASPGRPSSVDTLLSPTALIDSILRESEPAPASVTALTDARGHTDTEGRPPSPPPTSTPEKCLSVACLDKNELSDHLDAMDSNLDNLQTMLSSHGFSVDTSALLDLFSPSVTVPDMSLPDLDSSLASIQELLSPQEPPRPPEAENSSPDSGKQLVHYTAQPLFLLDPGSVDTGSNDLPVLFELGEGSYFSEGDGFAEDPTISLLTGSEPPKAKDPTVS
Sequence of SPIB (Q01892 whole entry): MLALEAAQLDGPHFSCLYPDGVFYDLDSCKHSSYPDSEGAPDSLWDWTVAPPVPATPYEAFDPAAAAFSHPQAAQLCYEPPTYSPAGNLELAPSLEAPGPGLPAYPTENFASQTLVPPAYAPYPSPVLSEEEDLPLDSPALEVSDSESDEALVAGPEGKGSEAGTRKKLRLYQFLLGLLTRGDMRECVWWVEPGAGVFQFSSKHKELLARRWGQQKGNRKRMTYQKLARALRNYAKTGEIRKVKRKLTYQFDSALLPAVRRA
Sequence of ETV5 (P41161 whole entry): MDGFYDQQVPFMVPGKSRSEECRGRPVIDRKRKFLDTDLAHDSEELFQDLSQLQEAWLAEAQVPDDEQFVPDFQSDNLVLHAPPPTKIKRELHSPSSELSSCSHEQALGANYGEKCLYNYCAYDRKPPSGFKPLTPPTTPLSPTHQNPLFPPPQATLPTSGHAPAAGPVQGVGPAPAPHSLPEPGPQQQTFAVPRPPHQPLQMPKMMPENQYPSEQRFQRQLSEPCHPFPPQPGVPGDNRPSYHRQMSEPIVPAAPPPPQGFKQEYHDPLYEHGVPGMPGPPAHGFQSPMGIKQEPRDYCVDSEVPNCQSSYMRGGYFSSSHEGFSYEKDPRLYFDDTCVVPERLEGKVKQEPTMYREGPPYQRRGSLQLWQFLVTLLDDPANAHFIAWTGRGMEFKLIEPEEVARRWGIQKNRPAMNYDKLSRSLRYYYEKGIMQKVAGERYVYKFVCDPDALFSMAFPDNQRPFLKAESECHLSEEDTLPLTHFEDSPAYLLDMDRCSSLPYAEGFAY
Sequence of ELF1 (P32519 whole entry): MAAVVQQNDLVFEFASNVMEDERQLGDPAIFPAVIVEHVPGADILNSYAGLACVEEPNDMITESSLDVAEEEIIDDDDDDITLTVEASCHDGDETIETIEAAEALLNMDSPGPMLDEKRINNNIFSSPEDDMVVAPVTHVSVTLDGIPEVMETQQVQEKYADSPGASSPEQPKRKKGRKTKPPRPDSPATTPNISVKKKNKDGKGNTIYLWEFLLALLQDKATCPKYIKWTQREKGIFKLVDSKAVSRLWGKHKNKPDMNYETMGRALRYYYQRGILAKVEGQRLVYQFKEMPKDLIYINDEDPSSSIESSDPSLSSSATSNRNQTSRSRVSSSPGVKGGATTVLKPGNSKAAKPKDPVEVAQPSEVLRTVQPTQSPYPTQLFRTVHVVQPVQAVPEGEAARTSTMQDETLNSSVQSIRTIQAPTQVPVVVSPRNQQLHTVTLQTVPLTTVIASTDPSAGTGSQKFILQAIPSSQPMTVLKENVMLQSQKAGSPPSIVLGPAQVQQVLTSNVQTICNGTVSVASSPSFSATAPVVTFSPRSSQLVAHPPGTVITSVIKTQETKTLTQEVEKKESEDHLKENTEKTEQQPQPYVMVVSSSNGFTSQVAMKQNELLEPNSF
Sequence of ETV1 (P50549 whole entry): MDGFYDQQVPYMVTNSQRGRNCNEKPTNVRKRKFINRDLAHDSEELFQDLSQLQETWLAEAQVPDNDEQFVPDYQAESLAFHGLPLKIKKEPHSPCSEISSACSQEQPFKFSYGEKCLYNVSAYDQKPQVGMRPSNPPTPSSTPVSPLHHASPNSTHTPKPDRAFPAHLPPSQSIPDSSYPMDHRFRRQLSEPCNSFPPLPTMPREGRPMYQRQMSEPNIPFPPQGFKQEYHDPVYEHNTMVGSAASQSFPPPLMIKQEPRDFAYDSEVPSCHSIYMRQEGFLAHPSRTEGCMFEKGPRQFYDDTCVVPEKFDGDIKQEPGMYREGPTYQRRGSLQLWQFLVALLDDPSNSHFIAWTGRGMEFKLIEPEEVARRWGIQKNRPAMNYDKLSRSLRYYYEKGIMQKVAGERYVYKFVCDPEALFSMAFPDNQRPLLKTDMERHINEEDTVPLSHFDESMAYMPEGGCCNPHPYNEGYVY
Sequence of ELF4 (Q99607 whole entry): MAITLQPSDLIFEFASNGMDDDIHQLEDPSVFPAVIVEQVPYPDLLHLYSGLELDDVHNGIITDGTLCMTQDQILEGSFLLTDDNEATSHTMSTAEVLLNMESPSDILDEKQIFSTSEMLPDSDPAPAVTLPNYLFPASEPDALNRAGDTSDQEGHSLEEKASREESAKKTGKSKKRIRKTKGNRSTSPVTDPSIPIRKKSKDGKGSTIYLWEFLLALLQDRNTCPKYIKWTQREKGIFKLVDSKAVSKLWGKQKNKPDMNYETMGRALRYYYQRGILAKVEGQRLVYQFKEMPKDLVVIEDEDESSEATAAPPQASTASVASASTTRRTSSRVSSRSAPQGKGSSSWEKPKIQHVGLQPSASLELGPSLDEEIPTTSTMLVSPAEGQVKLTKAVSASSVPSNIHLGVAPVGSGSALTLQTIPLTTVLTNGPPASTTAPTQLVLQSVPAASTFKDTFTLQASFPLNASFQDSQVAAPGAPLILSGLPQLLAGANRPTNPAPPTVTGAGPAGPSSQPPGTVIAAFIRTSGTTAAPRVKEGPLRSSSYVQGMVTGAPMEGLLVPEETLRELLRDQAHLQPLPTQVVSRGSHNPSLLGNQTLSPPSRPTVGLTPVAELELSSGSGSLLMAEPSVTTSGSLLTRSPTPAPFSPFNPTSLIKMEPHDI

For the sequence CGTCCC, the binding signal in test [1] was 1.3 fold enrichment (6-mer frequency, TF over GST control); in test [2], 1.39 fold enrichment (6-mer frequency, TF over GST control); in [3], 1.42 fold enrichment (6-mer frequency, TF over GST control); in test [4] it was 1.37 fold enrichment (6-mer frequency, TF over GST control); in test [5], 1.36 fold enrichment (6-mer frequency, TF over GST control); in test [6] it was 1.44 fold enrichment (6-mer frequency, TF over GST control). Moreover, the binding signal in test [7] was 1.23 fold enrichment (6-mer frequency, TF over GST control); in test [8], 1.31 fold enrichment (6-mer frequency, TF over GST control); in [9], 1.57 fold enrichment (6-mer frequency, TF over GST control); in test [10], 1.34 fold enrichment (6-mer frequency, TF over GST control); in [11], 1.3 fold enrichment (6-mer frequency, TF over GST control); in test [12], 1.08 fold enrichment (6-mer frequency, TF over GST control). The binding signal in [13] was 1.38 fold enrichment (6-mer frequency, TF over GST control); in test [14] it was 1.27 fold enrichment (6-mer frequency, TF over GST control); in test [15] it was 1.39 fold enrichment (6-mer frequency, TF over GST control); in [16] it was 1.12 fold enrichment (6-mer frequency, TF over GST control); in test [17], 1.45 fold enrichment (6-mer frequency, TF over GST control); in test [18] it was 1.34 fold enrichment (6-mer frequency, TF over GST control).
